# Test results: the supplement of paper PMC10849652
# The full data set covers some 7,900 targets. This sample favours those with a hit. About 0.6% of all pairs of compound and target were hits. Values without a mark were called inactive.
# Experiments:
# Assay in all cases: log2 fold change, soluble protein after heating vs DMSO (PISA); higher = thermal stabilisation; K562 cells, 10 uM, 30 min; active = over 0.2 and 3.5 SD of the protein, either way, in both replicates (recomputed)
# [1] = compound: C1=CC=C(C=C1)[C@H](COC2=CC3=C(C=C2)NC(=O)N3)NC(=O)C4=CC=CN(C4=O)CC5=CC(=C(C=C5)F)F
# In short: (§1)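 K562 cells at 2×10^6 cells/mL were exposed to 10 μM compound for 30 min, then aliquots were heated for 3 min across 48°C-58°C, pooled, and extracted in PBS containing 0.5% NP-40 at 4°C. The supernatant after 21,000xg for 90 min was taken as soluble protein and measured by TMTpro 16plex LC-MS/MS with channel sums equalised. Thermal stability is reported relative to control samples, with values from duplicates. Fold changes are given on a log2 scale.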
# [2] = compound: CC1=C(SC2=C1C(=N[C@H](C3=NN=C(N32)C)CC(=O)N)C4=CC=C(C=C4)Cl)C
# In short: as §1
# [3] = compound: CC1=C2C(=CC=C1)N=C(N(C2=O)C3=CC=CC=C3C)CN4C=NC5=C(N=CN=C54)N
# In short: as §1
# [4] = compound: Cc1sc2c(c1C)C(c1ccc(Cl)cc1)=N[C@@H](CC(=O)OC(C)(C)C)c1nnc(C)n1-2
# In short: as §1
# [5] = compound: c1ccc([C@@H]2C[C@H]2NC2CCNCC2)cc1
# In short: as §1
# Sequence of UniProt Q14457 (Q14457 whole entry, looked up): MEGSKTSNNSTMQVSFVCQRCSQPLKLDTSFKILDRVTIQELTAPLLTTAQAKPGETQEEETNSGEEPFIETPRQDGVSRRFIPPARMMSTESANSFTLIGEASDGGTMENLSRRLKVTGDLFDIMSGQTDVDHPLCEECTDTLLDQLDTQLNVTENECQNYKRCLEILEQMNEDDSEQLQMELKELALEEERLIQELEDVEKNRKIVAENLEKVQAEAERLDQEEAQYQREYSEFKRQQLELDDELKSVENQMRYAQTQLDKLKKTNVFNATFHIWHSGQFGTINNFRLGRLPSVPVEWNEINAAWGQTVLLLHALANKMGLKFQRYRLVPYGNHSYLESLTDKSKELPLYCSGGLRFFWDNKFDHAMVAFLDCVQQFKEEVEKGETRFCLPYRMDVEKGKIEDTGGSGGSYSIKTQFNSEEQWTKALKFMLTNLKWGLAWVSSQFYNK
# Sequence of UniProt P56211 (P56211 whole entry, looked up): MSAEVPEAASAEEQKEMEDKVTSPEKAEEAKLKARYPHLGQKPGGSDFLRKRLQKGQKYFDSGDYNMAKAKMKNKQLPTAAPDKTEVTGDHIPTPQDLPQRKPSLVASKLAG
# Sequence of UniProt P56385 (P56385 whole entry, looked up): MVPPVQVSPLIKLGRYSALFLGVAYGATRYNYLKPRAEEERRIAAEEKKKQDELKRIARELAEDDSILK
# Sequence of UniProt P17544 (P17544 whole entry, looked up): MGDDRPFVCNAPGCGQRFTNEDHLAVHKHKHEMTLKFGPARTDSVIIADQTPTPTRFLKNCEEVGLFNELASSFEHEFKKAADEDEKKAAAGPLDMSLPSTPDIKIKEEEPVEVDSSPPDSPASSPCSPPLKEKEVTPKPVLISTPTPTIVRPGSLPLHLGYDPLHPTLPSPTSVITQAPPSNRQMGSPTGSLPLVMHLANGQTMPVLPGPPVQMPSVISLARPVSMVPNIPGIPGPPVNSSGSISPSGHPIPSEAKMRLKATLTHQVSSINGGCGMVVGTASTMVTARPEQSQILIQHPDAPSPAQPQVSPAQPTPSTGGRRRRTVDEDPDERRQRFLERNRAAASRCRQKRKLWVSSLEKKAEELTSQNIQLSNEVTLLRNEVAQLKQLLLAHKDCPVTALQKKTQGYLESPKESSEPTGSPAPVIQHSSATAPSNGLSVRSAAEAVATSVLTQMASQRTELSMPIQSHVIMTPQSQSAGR
# Sequence of UniProt P31749 (P31749 whole entry, looked up): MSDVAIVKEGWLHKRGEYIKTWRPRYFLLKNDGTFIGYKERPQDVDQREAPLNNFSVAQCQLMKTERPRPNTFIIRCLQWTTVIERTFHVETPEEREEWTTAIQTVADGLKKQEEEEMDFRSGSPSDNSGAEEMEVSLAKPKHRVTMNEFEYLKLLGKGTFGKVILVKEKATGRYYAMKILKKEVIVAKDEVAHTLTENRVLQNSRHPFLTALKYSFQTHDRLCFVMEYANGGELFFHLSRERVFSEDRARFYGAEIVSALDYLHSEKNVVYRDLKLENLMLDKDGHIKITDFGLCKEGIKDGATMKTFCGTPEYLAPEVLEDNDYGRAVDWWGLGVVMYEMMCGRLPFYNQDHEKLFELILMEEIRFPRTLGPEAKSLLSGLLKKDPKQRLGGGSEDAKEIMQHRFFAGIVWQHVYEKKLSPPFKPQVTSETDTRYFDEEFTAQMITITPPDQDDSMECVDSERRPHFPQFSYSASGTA
# Sequence of UniProt Q02252 (Q02252 whole entry, looked up): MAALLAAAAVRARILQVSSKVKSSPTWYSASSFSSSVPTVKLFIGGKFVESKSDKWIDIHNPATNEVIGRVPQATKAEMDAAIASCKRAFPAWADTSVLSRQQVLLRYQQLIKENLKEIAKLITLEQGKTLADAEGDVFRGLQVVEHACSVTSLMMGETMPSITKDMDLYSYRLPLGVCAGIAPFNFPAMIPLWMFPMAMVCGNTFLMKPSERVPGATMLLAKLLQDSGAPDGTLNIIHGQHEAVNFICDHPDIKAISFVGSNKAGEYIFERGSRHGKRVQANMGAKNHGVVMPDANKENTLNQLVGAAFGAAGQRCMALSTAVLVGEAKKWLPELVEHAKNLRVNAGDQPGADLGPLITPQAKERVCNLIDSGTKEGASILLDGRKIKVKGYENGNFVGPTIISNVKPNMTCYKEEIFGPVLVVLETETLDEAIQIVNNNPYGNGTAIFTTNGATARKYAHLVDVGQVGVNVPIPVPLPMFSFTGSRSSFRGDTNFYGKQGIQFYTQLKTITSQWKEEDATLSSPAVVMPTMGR
# Sequence of UniProt P54709 (P54709 whole entry, looked up): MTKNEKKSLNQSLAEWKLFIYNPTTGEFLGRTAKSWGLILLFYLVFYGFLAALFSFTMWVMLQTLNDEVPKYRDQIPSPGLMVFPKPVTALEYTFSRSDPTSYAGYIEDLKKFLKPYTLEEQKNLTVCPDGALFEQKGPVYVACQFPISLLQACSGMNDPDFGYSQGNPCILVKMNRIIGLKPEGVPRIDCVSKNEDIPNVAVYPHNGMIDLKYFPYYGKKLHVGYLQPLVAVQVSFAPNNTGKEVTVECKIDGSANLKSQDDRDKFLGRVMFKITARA
# Sequence of UniProt Q9UBL3 (Q9UBL3 whole entry, looked up): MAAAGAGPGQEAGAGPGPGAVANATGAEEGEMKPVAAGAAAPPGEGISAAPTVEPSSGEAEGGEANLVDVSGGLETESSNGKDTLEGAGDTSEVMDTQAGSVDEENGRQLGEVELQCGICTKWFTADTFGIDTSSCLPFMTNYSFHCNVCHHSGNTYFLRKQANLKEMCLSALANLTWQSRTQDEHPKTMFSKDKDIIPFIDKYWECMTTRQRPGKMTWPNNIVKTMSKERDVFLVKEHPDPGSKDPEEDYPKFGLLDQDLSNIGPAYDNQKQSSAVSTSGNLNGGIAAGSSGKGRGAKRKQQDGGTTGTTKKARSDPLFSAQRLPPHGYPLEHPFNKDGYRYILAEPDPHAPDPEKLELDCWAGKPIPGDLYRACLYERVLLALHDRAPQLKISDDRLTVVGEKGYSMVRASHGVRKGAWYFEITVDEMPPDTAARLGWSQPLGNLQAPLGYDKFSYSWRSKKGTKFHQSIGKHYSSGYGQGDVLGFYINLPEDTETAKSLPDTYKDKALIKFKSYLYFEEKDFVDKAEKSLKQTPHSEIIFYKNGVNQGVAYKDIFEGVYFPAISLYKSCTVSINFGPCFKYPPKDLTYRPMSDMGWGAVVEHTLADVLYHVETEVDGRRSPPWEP
# Sequence of UniProt Q93084 (Q93084 whole entry, looked up): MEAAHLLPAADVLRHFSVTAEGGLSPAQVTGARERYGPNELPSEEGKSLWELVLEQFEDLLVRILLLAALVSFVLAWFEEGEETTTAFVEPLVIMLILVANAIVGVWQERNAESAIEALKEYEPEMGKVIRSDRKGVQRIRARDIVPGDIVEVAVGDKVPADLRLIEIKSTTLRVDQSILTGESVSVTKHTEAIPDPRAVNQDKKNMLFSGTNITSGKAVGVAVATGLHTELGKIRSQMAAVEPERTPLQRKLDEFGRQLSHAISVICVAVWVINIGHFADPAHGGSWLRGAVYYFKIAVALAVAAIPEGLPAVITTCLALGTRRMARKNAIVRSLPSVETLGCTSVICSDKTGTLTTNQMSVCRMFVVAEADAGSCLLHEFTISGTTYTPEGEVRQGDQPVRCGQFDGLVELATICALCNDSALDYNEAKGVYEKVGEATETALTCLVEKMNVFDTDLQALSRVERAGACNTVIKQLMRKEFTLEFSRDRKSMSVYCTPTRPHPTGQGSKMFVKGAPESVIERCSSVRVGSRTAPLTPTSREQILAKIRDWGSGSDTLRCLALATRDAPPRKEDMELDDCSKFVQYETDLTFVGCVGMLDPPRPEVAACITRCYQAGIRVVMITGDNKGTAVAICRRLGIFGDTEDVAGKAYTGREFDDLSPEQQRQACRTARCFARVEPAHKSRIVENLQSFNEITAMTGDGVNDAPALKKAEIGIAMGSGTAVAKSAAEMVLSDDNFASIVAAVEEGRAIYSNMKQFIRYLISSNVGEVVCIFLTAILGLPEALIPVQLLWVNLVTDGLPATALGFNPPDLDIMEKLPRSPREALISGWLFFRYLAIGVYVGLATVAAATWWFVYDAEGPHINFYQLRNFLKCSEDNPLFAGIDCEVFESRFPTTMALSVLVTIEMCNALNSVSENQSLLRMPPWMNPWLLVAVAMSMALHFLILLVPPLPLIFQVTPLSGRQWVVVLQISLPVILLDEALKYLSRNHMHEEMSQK
# Sequence of UniProt Q99798 (Q99798 whole entry, looked up): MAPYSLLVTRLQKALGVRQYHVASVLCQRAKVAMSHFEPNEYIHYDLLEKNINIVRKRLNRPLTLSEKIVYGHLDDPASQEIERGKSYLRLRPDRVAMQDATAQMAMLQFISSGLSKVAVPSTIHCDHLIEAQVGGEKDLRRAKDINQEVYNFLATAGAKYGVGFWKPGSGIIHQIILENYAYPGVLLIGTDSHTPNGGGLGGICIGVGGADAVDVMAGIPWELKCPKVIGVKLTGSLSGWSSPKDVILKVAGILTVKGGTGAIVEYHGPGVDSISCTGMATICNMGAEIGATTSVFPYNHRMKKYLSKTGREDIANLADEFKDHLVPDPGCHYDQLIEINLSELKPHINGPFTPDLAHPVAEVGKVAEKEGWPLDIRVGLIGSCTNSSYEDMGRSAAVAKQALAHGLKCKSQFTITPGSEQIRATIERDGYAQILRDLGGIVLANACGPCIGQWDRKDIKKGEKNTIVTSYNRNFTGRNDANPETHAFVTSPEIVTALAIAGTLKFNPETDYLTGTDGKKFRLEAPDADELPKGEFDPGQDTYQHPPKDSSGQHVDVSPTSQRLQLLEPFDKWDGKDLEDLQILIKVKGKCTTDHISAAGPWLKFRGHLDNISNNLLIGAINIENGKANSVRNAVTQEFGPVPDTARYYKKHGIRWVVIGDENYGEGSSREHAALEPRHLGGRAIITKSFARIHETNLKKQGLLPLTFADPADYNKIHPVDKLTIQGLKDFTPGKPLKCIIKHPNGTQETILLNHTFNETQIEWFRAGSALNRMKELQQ
# Sequence of UniProt P24666 (P24666 whole entry, looked up): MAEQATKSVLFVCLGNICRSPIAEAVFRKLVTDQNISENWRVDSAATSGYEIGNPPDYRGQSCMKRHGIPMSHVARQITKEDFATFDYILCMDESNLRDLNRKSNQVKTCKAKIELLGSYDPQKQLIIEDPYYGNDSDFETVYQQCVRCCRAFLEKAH
Target,log2 fold change [1],log2 fold change [2],log2 fold change [3],log2 fold change [4],log2 fold change [5]
ACAP2 (UniProt Q15057),-0.009,-0.001,0.132,0.01,0.011
ANKRD29 (UniProt Q8N6D5),-0.012,0.199,0.248,-0.029,-0.079
ATF7 isoform 6 (UniProt P17544),-0.097,0,-0.187,0.184,-0.034
BCLAF1 (UniProt Q9NYF8),0.031,0.027,-0.118,-0.013,0.047
AIFM2 (UniProt Q9BRQ8),0.036,0.047,0.026,0.045,0
ADAMTS5 (UniProt Q9UNA0),0.149,0.106,0.152,-0.076,-0.028
BUB1B isoform 3 (UniProt O60566),-0.077,-0.004,0.1,0.01,-0.002
ACP2 (UniProt P11117),0.027,-0.023,0.008,-0.023,0.024
AFDN isoform 5 (UniProt P55196),-0.04,0.055,0.069,-0.018,-0.023
ARFRP1 (UniProt Q13795),0,-0.066,-0.03,-0.021,0.029
ALDH2 (UniProt P05091),0.009,0.065,0.032,-0.043,-0.001
ARRDC1 (UniProt Q8N5I2),0.005,-0.462 (active),-0.062,-0.1,-0.037
BAIAP2 (UniProt Q9UQB8),-0.019,0.071,0.072,0.014,0.002
ATP5ME (UniProt P56385),0.028,0.117,0.007,-0.072,0.014
ATXN3 isoform 1 (UniProt P54252),-0.012,0.001,0.118,-0.068,0
APOB (UniProt P04114),0.041,0.028,0.055,0.034,-0.013
BRAP (UniProt Q7Z569),-0.058,0.025,0.05,0.081,0
ABCA3 (UniProt Q99758),0.239,0.002,-0.05,0.02,-0.035
ALG5 (UniProt Q9Y673),-0.037,0.1,0.082,-0.06,-0.056
AP2M1 (UniProt Q96CW1),-0.005,0.03,-0.013,0.006,0.009
ACO2 (UniProt Q99798),0,0.067,0.044,-0.023,-0.046
ATR (UniProt Q13535),-0.045,0.025,0.107,-0.022,-0.079
ATP11A (UniProt P98196),0.001,-0.003,0.085,-0.034,0.062
ATP1B3 (UniProt P54709),0.012,0.042,0.001,0.002,0.006
ATP1A4 (UniProt Q13733),-0.084,-0.142,0.035,0.036,0.056
AURKA (UniProt O14965),0,0.148,0.018,0.009,-0.038
ARPP19 (UniProt P56211),0.003,0.021,-0.076,0.031,-0.007

Target,log2 fold change [1],log2 fold change [2],log2 fold change [3],log2 fold change [4],log2 fold change [5]
ACSF3 (UniProt Q4G176),0.037,0.086,0.12,-0.067,0.063
AKAP8L (UniProt Q9ULX6),-0.011,-0.186,0.054,-0.047,0.043
ALDH6A1 (UniProt Q02252),0.082,0.124,0.128,-0.07,0.019
BECN1 (UniProt Q14457),-0.071,0.061,-0.017,0.021,0.05
ALG3 (UniProt Q92685),-0.061,0.019,0.072,0.054,-0.026
BRD8 (UniProt Q9H0E9),0.027,-0.009,0.023,0.009,0.021
ADD3 (UniProt Q9UEY8),0.019,0.034,0.023,-0.002,0.029
AKT1 (UniProt P31749),-0.068,0.018,0.034,0.042,-0.072
ANXA5 (UniProt P08758),-0.036,0.04,0.024,0.021,-0.022
ARMC8 (UniProt Q8IUR7),0.05,-0.005,0,0.021,0.011
ACOX3 (UniProt O15254),0.015,0.238,-0.185,0.131,0.077
ARAF (UniProt P10398),-0.05,-0.003,0.178,0.022,0.027
ABCB6 (UniProt Q9NP58),0.001,0.003,0.05,-0.049,0.012
ARL6IP4 (UniProt Q66PJ3),0.036,0.027,0.009,-0.016,-0.011
ATP2A3 isoform 2 (UniProt Q93084),-0.01,0.035,0.036,-0.002,0.01
AFG1L (UniProt Q8WV93),0.025,0.096,-0.008,-0.074,-0.129
ATP7B (UniProt P35670),0,0.094,0.014,0.022,0.076
ATP12A isoform 2 (UniProt P54707),-0.027,0.062,0.052,-0.044,-0.043
ACBD6 (UniProt Q9BR61),-0.033,0.087,0.1,-0.072,0.073
ARFGAP1 (UniProt Q8N6T3),0.033,0.077,0.074,-0.064,-0.034
ARHGAP1 (UniProt Q07960),-0.02,0.023,0.047,-0.005,0.002
ACP1 (UniProt P24666),-0.058,-0.026,0.184,-0.041,-0.416
ASH2L (UniProt Q9UBL3),0.016,-0.013,0.081,-0.031,0.005
ARHGAP4 isoform 2 (UniProt P98171),0.211,-0.101,-0.069,-0.122,0.008
ACACB (UniProt O00763),-0.044,-0.053,0.025,0.084,0.007
ALG11 (UniProt Q2TAA5),0.001,0.085,0.144,-0.051,-0.021
